# This is one part of the list. The true hit rate is not given.
# Biological target: furin, P09958
# Test: furin cleavage Z-score vs untreated control; higher = more cleavage, active = 3.5 or more, inactive = 1 or less, 8 variable residues between constant flanks
# How it was run: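 Cleavage by purified furin was measured on 8-mer peptides fused to a cDNA oligonucleotide and held on magnetic beads by their N-terminus. Reactions (0.01 ml, 1:10 enzyme:substrate) ran 7.5, 15 or 30 min in 50 mM HEPES pH 7.5 with CaCl2 and NaCl. Released DNA was adapter-tagged by PCR and sequenced, with read counts giving abundance. Log counts versus furin-free reactions were lowess-adjusted and scaled by median absolute deviation to give the cleavage Z-score.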
# Chain of furin, P09958 (P09958 whole entry): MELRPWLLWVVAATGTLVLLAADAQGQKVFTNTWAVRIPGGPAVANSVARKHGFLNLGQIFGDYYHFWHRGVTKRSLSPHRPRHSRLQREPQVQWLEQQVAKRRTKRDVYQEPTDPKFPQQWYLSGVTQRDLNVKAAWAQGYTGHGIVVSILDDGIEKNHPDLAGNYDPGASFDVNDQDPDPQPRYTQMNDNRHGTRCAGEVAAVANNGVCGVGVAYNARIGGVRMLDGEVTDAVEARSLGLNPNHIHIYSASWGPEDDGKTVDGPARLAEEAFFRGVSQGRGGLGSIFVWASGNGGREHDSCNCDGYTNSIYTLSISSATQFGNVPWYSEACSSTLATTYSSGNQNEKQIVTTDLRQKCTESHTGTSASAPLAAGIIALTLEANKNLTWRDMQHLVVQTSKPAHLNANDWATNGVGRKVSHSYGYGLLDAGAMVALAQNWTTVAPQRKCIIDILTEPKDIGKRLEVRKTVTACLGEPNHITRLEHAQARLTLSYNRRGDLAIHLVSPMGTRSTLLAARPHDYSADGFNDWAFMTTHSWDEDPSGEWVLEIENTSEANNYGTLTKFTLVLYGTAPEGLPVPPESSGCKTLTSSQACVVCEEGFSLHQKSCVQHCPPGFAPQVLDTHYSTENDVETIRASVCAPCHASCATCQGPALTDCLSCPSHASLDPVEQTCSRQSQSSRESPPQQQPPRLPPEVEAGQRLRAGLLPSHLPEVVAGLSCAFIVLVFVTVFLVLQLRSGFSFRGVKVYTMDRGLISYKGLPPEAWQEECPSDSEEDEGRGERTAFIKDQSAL
Sequence,furin cleavage Z-score (7.5 min),furin cleavage Z-score (15 min),furin cleavage Z-score (30 min)
CANEMEECSQAGNASASA [HC1801],-0.962 (inactive),0.682 (inactive),-0.461 (inactive)
CAETVTSTWVAGNASASA [HC2178],-0.174 (inactive),0.0107 (inactive),0.00907 (inactive)
CAARRRRKRLAGNASASA [FS-9],9.78 (active),12.2 (active),9.85 (active)
CAVQVRGKRLAGNASASA [FS-312],6.21 (active),7.9 (active),7.68 (active)
CAQQELRKRLAGNASASA [FS-1390],0.809 (inactive),0.166 (inactive),1.43
CAVGGVEHRLAGNASASA [HC477],0.551 (inactive),1.48,0.304 (inactive)
CARRRRRKESAGNASASA [FS-2298],2.91,3.94 (active),2.81
CARRATLKRSAGNASASA [FS-624],3.99 (active),5.42 (active),4.76 (active)
CANKVRAKRSAGNASASA [FS-618],10.6 (active),10.4 (active),8.36 (active)
CAVFSRDSRSAGNASASA [FS-103],2.25,0.692 (inactive),2.36
CAGQPGLKRSAGNASASA [FS-1203],-1.59 (inactive),1.19,-2.33 (inactive)
CARRRRDSRSAGNASASA [FS-1267],9.84 (active),9.21 (active),7.48 (active)
CAKGWRLLAPAGNASASA [HC671],0.0408 (inactive),0.181 (inactive),-0.469 (inactive)
CALPINALSNAGNASASA [HC1381],0.137 (inactive),-0.538 (inactive),-0.0923 (inactive)
CAFWEGVFTGAGNASASA [HC939],-1.63 (inactive),0.063 (inactive),-1.49 (inactive)
CATLTCGFADAGNASASA [HC223],-1.51 (inactive),-0.777 (inactive),-0.721 (inactive)
CAEVVTSTIVAGNASASA [HC2224],1.34,0.923 (inactive),-0.591 (inactive)
CAIEMEECSQAGNASASA [HC1784],0.115 (inactive),-0.919 (inactive),-0.409 (inactive)
CARRRRAKRSAGNASASA [FS-1481],10 (active),9.95 (active),7.99 (active)
CAMEECCQHLAGNASASA [HC34],0.752 (inactive),-0.68 (inactive),0.844 (inactive)
CAHPSRKRRAAGNASASA [FS-132],11.3 (active),11.3 (active),8.53 (active)
CAHYVPESDAAGNASASA [HC1127],-0.402 (inactive),-0.697 (inactive),-1.88 (inactive)
CAERSRVCRCAGNASASA [FS-123],-0.711 (inactive),0.103 (inactive),2.18
CAERSREMRAAGNASASA [FS-1120],0.288 (inactive),0.367 (inactive),-1.27 (inactive)
CAESTRTRRAAGNASASA [FS-1522],8.54 (active),9.73 (active),8.09 (active)
CAERSRKRRAAGNASASA [FS-417],11.5 (active),10.5 (active),7.42 (active)
CAHPNIEEVAAGNASASA [HC840],0.6 (inactive),-0.828 (inactive),0.48 (inactive)
CAHPVREARAAGNASASA [FS-1211],3.66 (active),5.02 (active),5.4 (active)

# — the supplement of paper PMC3545927
